Test results as given in PubChem BioAssay (EPA / NIEHS).
Active and inactive are the calls of the source. How the source made its calls: active means hit-call score of the fitted dose curve at least 0.9, where 1 is the maximum; inactive means score below 0.9.

Experiments:
Conditions in all cases: mRNA level, 48 h; actives raise or lower the signal
[1] = read-out: ABC Transporter (ABCC3), ABCC3 (gene 8714); assay: LTEA_HepaRG_ABCC3: Life Technologies and Expression Analysis (LTEA) Assay for ABC Transporter (ABCC3) using HepaRG (AID 2283462)
Method in brief: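 Differentiated human HepaRG cells exposed 48 h in serum-free induction medium, 0.5% DMSO vehicle, 8-point half-log series to 100 uM in duplicate. ABCC3 mRNA by qRT-PCR, normalised to ACTB, GAPDH, POLR2A; bidirectional fit vs DMSO.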

[2] = read-out: ABC Transporter (ABCB11), ABCB11 (gene 8647); assay: LTEA_HepaRG_ABCB11: Life Technologies and Expression Analysis (LTEA) Assay for ABC Transporter (ABCB11) using HepaRG (AID 2283463)
Method in brief: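 Using HepaRG cultures held in 0.5% DMSO, chemicals were tested at half-log dilutions from 100 uM for 48 h. Induction or suppression of ABCB11 mRNA, normalized to ACTB, GAPDH and POLR2A, was fitted bidirectionally against vehicle.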

[3] = read-out: ABC Transporter (ABCC2), ABCC2 (gene 1244); assay: LTEA_HepaRG_ABCC2: Life Technologies and Expression Analysis (LTEA) Assay for ABC Transporter (ABCC2) using HepaRG (AID 2283464)
Method in brief: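 Differentiated HepaRG cells in serum-free induction medium exposed 48 h to eight half-log concentrations up to 100 uM, 0.5% DMSO, in duplicate. ABCC2 mRNA measured by qRT-PCR (TaqMan, Fluidigm), normalized to ACTB, GAPDH and POLR2A. Fitted in both directions against DMSO.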

[4] = read-out: Broad substrate specificity ATP-binding cassette transporter ABCG2 (Homo sapiens) (UniProt Q9UNQ0); assay: LTEA_HepaRG_ABCG2: Life Technologies and Expression Analysis (LTEA) Assay for ABC Transporter (ABCG2) using HepaRG (AID 2283465)
Method in brief: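 Gene expression of ABCG2 in HepaRG liver cells is quantified by qRT-PCR following 48 h exposure across an eight-point series topping at 100 uM. Values come from bidirectional fitting relative to DMSO vehicle.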

[5] = read-out: ATP-citrate lyase (ACLY), ACLY (gene 47); assay: LTEA_HepaRG_ACLY: Life Technologies and Expression Analysis (LTEA) Assay for ATP-citrate lyase (ACLY) using HepaRG (AID 2283466)
Method in brief: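 ACLY expression changes in human HepaRG liver cells are quantified by qRT-PCR after 48 h exposure to test chemicals (maximum 100 uM, half-log steps). Values are fitted in both directions relative to 0.5% DMSO vehicle.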

[6] = read-out: Peroxisomal acyl-coenzyme A oxidase 1 (ACOX1) gene, ACOX1 (gene 51); assay: LTEA_HepaRG_ACOX1: Life Technologies and Expression Analysis (LTEA) Assay for Peroxisomal acyl-coenzyme A oxidase 1 (ACOX1) gene using HepaRG (AID 2283467)
Method in brief: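 Human HepaRG hepatic cultures, 48 h treatment with test chemicals up to 100 uM. ACOX1 expression read by qRT-PCR relative to 0.5% DMSO vehicle.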

[7] = read-out: Alkaline Phosphatase, Placental (ALPP) gene, ALPP (gene 250); assay: LTEA_HepaRG_ALPP: Life Technologies and Expression Analysis (LTEA) Assay for Alkaline Phosphatase, Placental (ALPP) gene using HepaRG (AID 2283468)
Method in brief: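 HepaRG cells plated 48 h, then exposed in duplicate for 48 h in serum-free induction medium to 8-point half-log series from 100 uM in 0.5% DMSO. ALPP mRNA by TaqMan qRT-PCR, normalized to ACTB/GAPDH/POLR2A; bidirectional fit versus DMSO.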

[8] = read-out: Bcl-2 (BAD) gene, BAD (gene 572); assay: LTEA_HepaRG_BAD: Life Technologies and Expression Analysis (LTEA) Assay for Bcl-2 (BAD) gene using HepaRG (AID 2283469)
Method in brief: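 Activity values reflect up- or down-regulation of BAD mRNA in human HepaRG hepatic cells treated 48 h in serum-free medium, with eight-point half-log dosing capped at 100 uM and 0.5% DMSO vehicle.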

[9] = read-out: Bcl-2 (BAX) gene, BAX (gene 581); assay: LTEA_HepaRG_BAX: Life Technologies and Expression Analysis (LTEA) Assay for Bcl-2 (BAX) gene using HepaRG (AID 2283470)
Method in brief: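 Cells were thawed, plated for 48 h, moved to serum-free induction medium and dosed for 48 h (highest concentration 100 uM, half-log steps, 0.5% DMSO). Total RNA was then analysed for BAX expression by qRT-PCR.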

[10] = read-out: adenosine kinase (ADK) gene, ADK (gene 132); assay: LTEA_HepaRG_ADK: Life Technologies and Expression Analysis (LTEA) Assay for adenosine kinase (ADK) gene using HepaRG (AID 2283471)
Method in brief: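 Following 48 h exposure of HepaRG cells in 0.5% DMSO (top concentration 100 uM, duplicate wells), ADK mRNA induction or suppression was measured by qRT-PCR, normalised to ACTB/GAPDH/POLR2A, and fitted bidirectionally relative to vehicle.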

[11] = read-out: Alpha-fetoprotein (AFP) gene, AFP (gene 174); assay: LTEA_HepaRG_AFP: Life Technologies and Expression Analysis (LTEA) Assay for Alpha-fetoprotein (AFP) gene using HepaRG (AID 2283472)
Method in brief: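 Chemicals were tested on differentiated HepaRG cells for 48 hours at eight concentrations up to 100 uM, with 0.5% DMSO as vehicle. AFP expression was then quantified by qRT-PCR and analyzed for gain or loss relative to DMSO.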

[12] = read-out: BCL2L11 (gene 10018); assay: LTEA_HepaRG_BCL2L11: Life Technologies and Expression Analysis (LTEA) Assay for Bcl-2 (BCL2L11) gene using HepaRG (AID 2283473)
Method in brief: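 Differentiated human HepaRG cells were exposed 48 h in serum-free induction medium to eight half-log concentrations up to 100 uM in 0.5% DMSO, in duplicate. BCL2L11 mRNA was quantified by TaqMan qRT-PCR, normalized to ACTB, GAPDH and POLR2A; induction or repression fitted versus DMSO.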

[13] = read-out: Apolipoprotein A-V (APOA5) gene, APOA5 (gene 116519); assay: LTEA_HepaRG_APOA5: Life Technologies and Expression Analysis (LTEA) Assay for Apolipoprotein A-V (APOA5) gene using HepaRG (AID 2283474)
Method in brief: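 Differentiated HepaRG cells in serum-free induction medium, exposed 48 h in duplicate to eight half-log concentrations topping at 100 uM (0.5% DMSO). APOA5 mRNA by Fluidigm TaqMan qRT-PCR, normalized to ACTB, GAPDH and POLR2A; bidirectional fit versus DMSO.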

[14] = read-out: Apoptosis regulator Bcl-2 (Homo sapiens) (UniProt P10415); assay: LTEA_HepaRG_BCL2: Life Technologies and Expression Analysis (LTEA) Assay for Bcl-2 gene using HepaRG (AID 2283475)
Method in brief: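 Plated human HepaRG cells are exposed to test chemicals for 48 h across eight concentrations from 100 uM downward in half-log steps (0.5% DMSO). BCL2 expression is then measured by qRT-PCR with housekeeping normalisation and fitted bidirectionally against vehicle.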

[15] = read-out: Bcl-2 (BID) gene, BID (gene 637); assay: LTEA_HepaRG_BID: Life Technologies and Expression Analysis (LTEA) Assay for Bcl-2 (BID) gene using HepaRG (AID 2283476)
Method in brief: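 Cells are plated, cultured 48 h, switched to serum-free induction medium, then dosed 48 h (100 uM top, half-log steps, 0.5% DMSO). RNA is isolated and BID expression read by qRT-PCR.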

[16] = read-out: Caspase-3 (Homo sapiens) (UniProt P42574); assay: LTEA_HepaRG_CASP3: Life Technologies and Expression Analysis (LTEA) Assay for cysteine-aspartic acid protease (CASP3) using HepaRG (AID 2283477)
Method in brief: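 Differentiated HepaRG cells, plated 48 h, were treated in duplicate in serum-free induction medium for 48 h with eight half-log concentrations up to 100 uM in 0.5% DMSO. CASP3 mRNA measured by qRT-PCR, normalized to ACTB, GAPDH, POLR2A.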

[17] = read-out: Cytochrome P450 (CYP24A1), CYP24A1 (gene 1591); assay: LTEA_HepaRG_CYP24A1: Life Technologies and Expression Analysis (LTEA) Assay for Cytochrome P450 (CYP24A1) using HepaRG (AID 2283478)
Method in brief: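 HepaRG cells plated 48 h, then exposed in duplicate in serum-free induction medium for 48 h to 8-point half-log series from 100 uM in 0.5% DMSO. CYP24A1 mRNA by Fluidigm qRT-PCR, normalized to ACTB, GAPDH, POLR2A; bidirectional fit versus DMSO.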

[18] = read-out: Cytochrome P450 (CYP1A2), CYP1A2 (gene 1544); assay: LTEA_HepaRG_CYP1A2: Life Technologies and Expression Analysis (LTEA) Assay for Cytochrome P450 (CYP1A2) using HepaRG (AID 2283479)
Method in brief: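 Differentiated human HepaRG cells in serum-free induction medium exposed 48 hours in duplicate to 8 half-log concentrations from 100 uM, 0.5% DMSO. CYP1A2 mRNA quantified by qRT-PCR, normalized to ACTB, GAPDH and POLR2A; bidirectional fitting versus DMSO.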

[19] = read-out: cysteine-aspartic acid protease (CASP8), CASP8 (gene 841); assay: LTEA_HepaRG_CASP8: Life Technologies and Expression Analysis (LTEA) Assay for cysteine-aspartic acid protease (CASP8) using HepaRG (AID 2283480)
Method in brief: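 Concentration-response in duplicate up to 100 uM (half-log steps, 0.5% DMSO) on differentiated HepaRG cultures for 48 h. Expression change of CASP8 mRNA is determined by TaqMan qRT-PCR with housekeeping-gene normalization.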

[20] = read-out: Cytochrome P450 (CYP2B6), CYP2B6 (gene 1555); assay: LTEA_HepaRG_CYP2B6: Life Technologies and Expression Analysis (LTEA) Assay for Cytochrome P450 (CYP2B6) using HepaRG (AID 2283481)
Method in brief: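 Differentiated human HepaRG cells in serum-free induction medium, dosed in duplicate for 48 h over 8 half-log concentrations topping at 100 uM (0.5% DMSO). CYP2B6 mRNA measured by TaqMan qRT-PCR, normalized to ACTB, GAPDH, POLR2A; bidirectional fit versus DMSO.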

Measured: AC50

Chain of Caspase-3 (Homo sapiens) (P42574 whole entry, looked up): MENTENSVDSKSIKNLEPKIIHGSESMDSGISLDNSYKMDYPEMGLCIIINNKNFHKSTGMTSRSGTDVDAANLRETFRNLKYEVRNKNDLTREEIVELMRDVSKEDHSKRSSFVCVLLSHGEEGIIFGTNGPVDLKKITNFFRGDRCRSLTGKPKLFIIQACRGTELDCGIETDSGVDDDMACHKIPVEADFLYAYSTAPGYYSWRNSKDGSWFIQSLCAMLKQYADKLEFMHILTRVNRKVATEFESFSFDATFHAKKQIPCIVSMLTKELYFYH
Chain of Apoptosis regulator Bcl-2 (Homo sapiens) (P10415 whole entry, looked up): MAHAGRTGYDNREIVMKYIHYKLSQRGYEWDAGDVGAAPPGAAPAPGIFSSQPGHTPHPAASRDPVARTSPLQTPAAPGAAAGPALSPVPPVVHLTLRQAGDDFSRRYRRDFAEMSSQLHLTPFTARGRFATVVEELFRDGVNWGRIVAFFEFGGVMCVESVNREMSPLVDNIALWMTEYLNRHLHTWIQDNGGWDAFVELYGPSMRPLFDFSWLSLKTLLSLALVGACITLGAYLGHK
Chain of Broad substrate specificity ATP-binding cassette transporter ABCG2 (Homo sapiens) (Q9UNQ0 whole entry, looked up): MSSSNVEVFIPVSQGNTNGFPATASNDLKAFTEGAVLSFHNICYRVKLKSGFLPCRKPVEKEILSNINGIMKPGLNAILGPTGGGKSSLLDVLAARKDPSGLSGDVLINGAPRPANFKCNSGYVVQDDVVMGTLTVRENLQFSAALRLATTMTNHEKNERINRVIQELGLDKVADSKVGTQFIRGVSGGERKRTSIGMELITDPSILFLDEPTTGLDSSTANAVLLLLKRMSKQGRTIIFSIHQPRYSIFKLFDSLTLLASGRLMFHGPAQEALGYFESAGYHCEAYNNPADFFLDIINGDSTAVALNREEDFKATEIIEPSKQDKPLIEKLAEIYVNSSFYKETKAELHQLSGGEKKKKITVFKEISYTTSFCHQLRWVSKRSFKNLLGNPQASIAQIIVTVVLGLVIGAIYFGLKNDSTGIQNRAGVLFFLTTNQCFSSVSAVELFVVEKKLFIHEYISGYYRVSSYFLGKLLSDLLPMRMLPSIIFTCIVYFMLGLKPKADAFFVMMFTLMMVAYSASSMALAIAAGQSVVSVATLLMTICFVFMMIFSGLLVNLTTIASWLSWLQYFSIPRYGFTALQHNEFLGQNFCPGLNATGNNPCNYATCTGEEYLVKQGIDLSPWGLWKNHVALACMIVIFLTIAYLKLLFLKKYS

c1ccc2n[nH]nc2c1
inactive: all assays above

CCCCCCCCCC(=O)O
not listed: [11]
inactive: all other assays above

O=C=NCCCCCCN=C=O
not listed: [10]
inactive: all other assays above

COc1cccc([C@H](O)C2CCN(CCc3ccc(F)cc3)CC2)c1OC
active: [2] 26.6 µM | [5] 80.7 µM | [7] 9.92 µM | [18] 58.9 µM | [20] 13.9 µM
not listed: [10] | [11]
inactive: all other assays above

CC(C)(c1cc(Br)c(O)c(Br)c1)c1cc(Br)c(O)c(Br)c1
active: [2] 9.94 µM | [6] 89.1 µM | [9] 22.6 µM | [20] 89.3 µM
not listed: [10] | [11] | [16]
inactive: all other assays above

O=C(Nc1ccc(Cl)cc1)Nc1ccc(Cl)c(Cl)c1
inactive: [1] | [3] | [8] | [12] | [15] | [17] | [19]
active: [2] 15 µM | [4] 12.4 µM | [5] 17.5 µM | [6] 18.5 µM | [7] 19.6 µM | [9] 29.2 µM | [10] 22.6 µM | [13] 21.4 µM | [14] 11.9 µM | [16] 13.3 µM | [18] 11.8 µM | [20] 19.2 µM

CCN(CC)C(=O)c1cc(S(=O)(=O)Cc2ccccc2)c(N2CCC(c3ccccc3)CC2)cc1N(CC)CCN(C)C
active: [1] 31 µM | [3] 30.8 µM | [5] 4.57 µM | [6] 32.7 µM | [7] 31.5 µM | [12] 25.7 µM | [13] 29.2 µM | [16] 30.6 µM | [18] 6.01 µM | [19] 30.8 µM | [20] 5.04 µM
inactive: [2] | [4] | [8] | [9] | [11] | [14] | [15] | [17]

CC[C@@H]1C[C@H](N(Cc2cc(C(F)(F)F)cc(C(F)(F)F)c2)C(C)=O)c2cc(C(F)(F)F)ccc2N1C(=O)OC(C)C
active: [3] 0.737 µM | [18] 21.3 µM | [20] 0.735 µM
not listed: [11]
inactive: all other assays above

Oc1ccc2ccccc2c1
active: [18] 78.1 µM
inactive: all other assays above

OCCO
active: [16] 9.97 µM
not listed: [10]
inactive: all other assays above

CCCCCCCCCCCC[N+](C)(C)C
active: [2] 73.9 µM | [3] 50 µM | [4] 67.5 µM | [5] 83.3 µM | [6] 77.8 µM | [7] 66.1 µM | [9] 84.6 µM | [12] 90.3 µM | [13] 79.4 µM | [14] 84.4 µM | [20] 92.4 µM
inactive: [1] | [8] | [11] | [15] | [16] | [17] | [18] | [19]

O=C(O)c1ccccc1-n1cc(C(=O)O)c(=O)c2cc(Nc3c(F)cc(F)cc3Cl)c(Cl)cc21
active: [3] 10.6 µM | [7] 0.0892 µM | [15] 10 nM | [20] 11.2 µM
inactive: all other assays above
